# Source: PubChem BioAssay (NCATS)
# Results filed as inconclusive are left out. A call without a number means that no potency is given here. Calls of active or inactive are those of the source. The call rests on the fitted dose curve; in most records, active means well fitted inhibition curve with a large enough effect; inconclusive means small, poorly fitted or top-dose-only effect, or effect the other way; inactive means flat fitted curve, though single readings scatter.
# Experiment: Quantitative high throughput screen for delayed death inhibitors of the malarial parasite plastid, 48 hour incubation (AID 488752); further: nearly all actives have a fitted effect of over 65% in size
# Settings: Plasmodium falciparum growth; series mostly up to 28.7 µM
# Procedure, shortened: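 Luciferase-expressing P. falciparum in RBCs, 2% Hct, 0.1% parasitemia final; RPMI 1640 + 0.5% Albumax; 48 h, 37 C, 5% CO2; luminescence readout, signal drop = growth inhibition.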
row,SMILES,Potency
1,CC(=O)SCC[N+](C)(C)C,inactive
2,NCCCCCCCCCCN,inactive
3,CN1[C@@H](CC(=O)c2ccccc2)CCC[C@H]1C[C@H](O)c1ccccc1,inactive
4,Cc1ccc(C(=O)O[C@H](C(=O)O)[C@@H](OC(=O)c2ccc(C)cc2)C(=O)O)cc1 (tested in a mixture with another compound),inactive
5,CC(C)(C)NCC(O)COc1nsnc1N1CCOCC1 (stereo unspecified),inactive
6,OCC1O[C@H](O)C(Cl)C(O)C1O (stereo partly specified),inactive
7,CN[C@H](CC(C)C)C(=O)N[C@H]1C(=O)N[C@@H](CC(N)=O)C(=O)N[C@H]2C(=O)N[C@H]3C(=O)N[C@H](C(=O)N[C@H](C(=O)O)c4cc(O)cc(O)c4-c4cc3ccc4O)[C@H](O)c3ccc(c(Cl)c3)Oc3cc2cc(c3O[C@@H]2O[C@H](CO)[C@@H](O)[C@H](O)[C@H]2O[C@H]2C[C@](C)(N)[C@H](O)[C@H](C)O2)Oc2ccc(cc2Cl)[C@H]1O,inactive
8,NCCCCC(=O)O,inactive
9,NC(=O)C(=O)O,inactive
10,O=C(O)CC1CCCc2ccccc2C1O (stereo unspecified),inactive
11,S=C(S)OC1CC2CC1C1CCCC21 (stereo unspecified),inactive
12,C=C/C(C)=C/[C@@]1(C)SC(=O)C(C)=C1O,inactive
13,CC(=O)N[C@H](C(=O)O)C(C)(C)SN=O,inactive
14,CC1CN(S(=O)(=O)c2cccc3cnccc23)CCN1 (stereo unspecified),inactive
15,CO/N=C(\C(=O)N[C@@H]1C(=O)N2C(C(=O)O)=C(COC(C)=O)CS[C@H]12)c1csc(N)n1 (stereo in doubt),inactive
16,CCCCCCCCCCCCCCCC(=O)NCC(COP(=O)([O-])OCC[N+](C)(C)C)OCC (stereo unspecified),inactive

row,SMILES,Potency
1,CN(C)c1nc(N)c(C(=O)N=C(N)N)nc1Cl,inactive
2,N=C(N)SCCc1ccc(CCSC(=N)N)cc1,inactive
3,CC1(C)CCC=[N+]1[O-],inactive
4,CN1CCC[C@H]1c1cccnc1,inactive
5,O=C(O)CNC(=O)C(CS)Cc1ccccc1 (stereo unspecified),inactive
6,C=CC(N)CCC(=O)O (stereo unspecified),inactive
7,COc1cc2c(CCNC(C)=O)c[nH]c2cc1Cl,inactive
8,COc1cc(C(O)CO)ccc1OS(=O)(=O)O (stereo unspecified),inactive
9,c1ccc(-c2ccccn2)nc1,inactive
10,NO,inactive
11,O=C(O)c1cc(=O)c2c(Cl)cc(Cl)cc2[nH]1,inactive
12,NCCSSCCN,inactive
13,CN1C2CCC1CC(OC(=O)C(O)c1ccccc1)C2 (stereo unspecified),inactive
14,O=C(O)[C@@H]1C[C@@H](C(=O)O)N1,inactive
15,Cn1c(=O)c2[nH]c(-c3ccccc3)nc2n(C)c1=O,inactive
